Measurements as given in a collection of fitness landscapes (doi:10.1016/j.celrep.2020.107928).
Over roughly 81,000 sequences, “one-hybrid fitness for binding parS DNA” has its median near -0.17; the highest 2% begin near 0.51. Only a selection was taken, and the highest values are over-represented in it overall.

B1: Caulobacter ParB omega fusion; a variant is named by its letters at X, in order, B8GW30 (parent)
chain: MESVVVGEPGMSEGRRGLGRGLSALLGEVDAAPAQAPGEQLGGSREAPIEILQRNPDQPRRTFREEDLEDLSNSIREKGVLQPILVRPSPDTAGEYQIVAGERAWRAAQRAGLKTVPIMVRELDDLAVLEIGIIENVQRADLNVLEEALSYKVLMEKFERTQENIAQTIGKSXSHVANXMRLLXLPDEVQSYLVSGELTAXHARAIAAAADPVALAKQIIEGGLSVRETEALARKAPNLSAGKSKGGRPPRVKDTDTQALESDLSSVLGLDVSIDHRGSTGTLTITYATLEQLDDLCNRLTRGI

Variants of: B1
Assay: one-hybrid fitness for binding parS DNA (scaled: cognate 1, non-cognate 0); higher = stronger binding
Conditions: with parS DNA site
Outline: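 Fitness is the rescaled log change in variant-to-wild-type read ratio, measured by Illumina sequencing of plasmids before and after bacterial one-hybrid selection. The scale puts cognate at 1 and non-cognate at 0. Selection of Caulobacter ParB libraries, four specificity codons randomised, took place in E. coli USO with a HIS3 reporter, site 19 bp from the promoter, over 48 hours at 37°C on M9-minus-histidine with 0.1 mM IPTG and 5 mM 3-AT.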

| Variant | one-hybrid fitness for binding parS DNA |
| --- | --- |
| FIST | ≤ 0.2 |
| SDVE | ≤ 0.2 |
| QNER | ≤ 0.2 |
| HDLW | ≤ 0.2 |
| GHTP | ≤ 0.2 |
| IPGC | ≤ 0.2 |
| FIPR | ≤ 0.2 |
| LDNV | ≤ 0.2 |
| RMTP | ≤ 0.2 |
| RMTR | ≤ 0.2 |
| RSTC | 0.97 |
| RTTN | 0.415 |
| RMTC | 0.985 |
| RTTQ | ≤ 0.2 |
| RETC | ≤ 0.2 |
| RITY | 0.443 |
| RITC | 0.962 |
| RSTQ | ≤ 0.2 |
| RITR | ≤ 0.2 |
| RTTC | 0.991 |
| QHHF | ≤ 0.2 |
| PRIV | ≤ 0.2 |
| VMLC | ≤ 0.2 |
| DQKI | ≤ 0.2 |

| Variant | one-hybrid fitness for binding parS DNA |
| --- | --- |
| NPVG | ≤ 0.2 |
| FASY | ≤ 0.2 |
| GGAS | ≤ 0.2 |
| RRTC | 0.616 |
| RHTC | 0.946 |
| RHTH | ≤ 0.2 |
| RPTC | ≤ 0.2 |
| RHTY | 0.41 |
| RKTN | 0.336 |
| RKTP | ≤ 0.2 |
| RRTR | ≤ 0.2 |
| RKTC | 0.793 |
| NRTC | ≤ 0.2 |
| RDTC | ≤ 0.2 |
| RCTC | 1 |
| MMQL | ≤ 0.2 |
| GRRM | ≤ 0.2 |
| RHSV | ≤ 0.2 |
| AKSG | ≤ 0.2 |
| REHW | ≤ 0.2 |
| EAGS | ≤ 0.2 |
| KYAG | ≤ 0.2 |
| ELVS | ≤ 0.2 |
| SVCS | ≤ 0.2 |

| Variant | one-hybrid fitness for binding parS DNA |
| --- | --- |
| LPIR | ≤ 0.2 |
| GTYV | ≤ 0.2 |
| VEST | ≤ 0.2 |
| SGLP | ≤ 0.2 |
| CLRH | 0.227 |
| RFTN | 0.405 |
| RATN | 0.436 |
| RLTN | 0.43 |
| RLTC | 1 |
| NFTC | ≤ 0.2 |
| RATP | ≤ 0.2 |
| RLTM | 0.346 |
| RFTC | 0.95 |
| RATC | 0.982 |
| REFP | ≤ 0.2 |
| GDAW | ≤ 0.2 |
| RNFF | ≤ 0.2 |
| RNAK | ≤ 0.2 |
| RNAT | 0.686 |
| RNFT | 0.573 |
| RNFK | ≤ 0.2 |
| RNAM | 0.243 |
| VNTS | ≤ 0.2 |
| NGQK | ≤ 0.2 |

| Variant | one-hybrid fitness for binding parS DNA |
| --- | --- |
| QLDA | ≤ 0.2 |
| AVCE | ≤ 0.2 |
| APET | ≤ 0.2 |
| RRTH | ≤ 0.2 |
| RRTP | ≤ 0.2 |
| RRTD | ≤ 0.2 |
| RRTQ | ≤ 0.2 |
| RRTS | 0.651 |
| RRTN | 0.695 |
| APDT | ≤ 0.2 |
| CSER | ≤ 0.2 |
| DLWS | ≤ 0.2 |
| MGLC | ≤ 0.2 |
| GWAG | ≤ 0.2 |
| KEHC | ≤ 0.2 |
| RPVT | ≤ 0.2 |
| RSVT | 0.707 |
| RDVT | ≤ 0.2 |
| REVT | ≤ 0.2 |
| RCVT | 0.843 |
| CVDQ | ≤ 0.2 |
| ITTC | ≤ 0.2 |
| LKCF | ≤ 0.2 |
| HKKY | ≤ 0.2 |

| Variant | one-hybrid fitness for binding parS DNA |
| --- | --- |
| RIIH | 0.233 |
| RIPF | ≤ 0.2 |
| RIPG | 0.703 |
| RIPR | ≤ 0.2 |
| RIIG | 0.924 |
| RIIY | 0.398 |
| DMEL | ≤ 0.2 |
| CRVS | ≤ 0.2 |
| QASM | ≤ 0.2 |
| RYKF | 0.257 |
| RYVP | ≤ 0.2 |
| RYKQ | ≤ 0.2 |
| RYVD | ≤ 0.2 |
| RYKG | 0.91 |
| RYVG | 0.899 |
| VKQG | ≤ 0.2 |
| RVKQ | ≤ 0.2 |
| RVVG | 0.942 |
| RVKG | 0.941 |
| RVVK | ≤ 0.2 |
| RVKM | 0.393 |
| RVVF | 0.22 |
| QSVI | ≤ 0.2 |
| DCRY | ≤ 0.2 |

| Variant | one-hybrid fitness for binding parS DNA |
| --- | --- |
| LYRG | ≤ 0.2 |
| QLEI | ≤ 0.2 |
| RRNN | 0.811 |
| RRNH | 0.256 |
| RRDD | ≤ 0.2 |
| RRNS | 0.646 |
| RRNP | ≤ 0.2 |
| RRND | ≤ 0.2 |
| RRDS | 0.743 |
| RRDN | 0.257 |
| RRDP | ≤ 0.2 |
| MPNM | ≤ 0.2 |
| LHPH | ≤ 0.2 |
| GDDG | ≤ 0.2 |
| QSME | ≤ 0.2 |
| ACRS | ≤ 0.2 |
| SHIK | ≤ 0.2 |
| VLLG | ≤ 0.2 |
| RFDN | 0.354 |
| RFDS | 0.954 |
| RFDP | ≤ 0.2 |
| RFND | ≤ 0.2 |
| RFNH | ≤ 0.2 |
| RFNS | 0.984 |

| Variant | one-hybrid fitness for binding parS DNA |
| --- | --- |
| RMAW | 0.235 |
| WGKS | ≤ 0.2 |
| RQTE | ≤ 0.2 |
| NRHC | ≤ 0.2 |
| RRSQ | ≤ 0.2 |
| RRDT | 0.648 |
| RRRR | ≤ 0.2 |
| RRSK | ≤ 0.2 |
| RRYF | ≤ 0.2 |
| RRDF | ≤ 0.2 |
| RRRT | 0.597 |
| RRYT | 0.604 |
| RRRK | ≤ 0.2 |
| RRST | 0.54 |
| RRDK | ≤ 0.2 |
| RRYQ | ≤ 0.2 |
| SYQG | ≤ 0.2 |
| LIRC | ≤ 0.2 |
| MILL | ≤ 0.2 |
| PRDA | ≤ 0.2 |
| YSLD | ≤ 0.2 |
| WHRF | ≤ 0.2 |
| RRGK | ≤ 0.2 |
| RRCQ | ≤ 0.2 |

| Variant | one-hybrid fitness for binding parS DNA |
| --- | --- |
| RRGM | 0.391 |
| RRLT | 0.623 |
| RRCK | ≤ 0.2 |
| RRWT | 0.682 |
| RRLM | ≤ 0.2 |
| RRWR | ≤ 0.2 |
| RRLQ | ≤ 0.2 |
| RRCT | 0.587 |
| RRWM | ≤ 0.2 |
| RRGT | 0.566 |
| SPPK | ≤ 0.2 |
| RSIQ | ≤ 0.2 |
| YRAT | ≤ 0.2 |
| EFSC | ≤ 0.2 |
| DTGT | ≤ 0.2 |
| LRWE | ≤ 0.2 |
| AHLK | ≤ 0.2 |
| MITC | ≤ 0.2 |
| RRPK | ≤ 0.2 |
| LTLY | ≤ 0.2 |
| DRHT | ≤ 0.2 |
| RRQF | ≤ 0.2 |
| RRHT | 0.593 |
| RRNK | ≤ 0.2 |

| Variant | one-hybrid fitness for binding parS DNA |
| --- | --- |
| RRNR | ≤ 0.2 |
| RRHR | ≤ 0.2 |
| RRNT | 0.565 |
| RRQT | 0.551 |
| RRQK | ≤ 0.2 |
| HISY | ≤ 0.2 |
| PLCG | ≤ 0.2 |
| KSHC | ≤ 0.2 |
| TRTL | ≤ 0.2 |
| QHPL | ≤ 0.2 |
| TQMA | ≤ 0.2 |
| LYGV | ≤ 0.2 |
| STLG | ≤ 0.2 |
| RMFF | 0.206 |
| RMAT | 0.913 |
| RMAY | 0.436 |
| RMFM | 0.369 |
| RMFT | 0.882 |
| RMAQ | ≤ 0.2 |
| VYHP | ≤ 0.2 |
| HINR | ≤ 0.2 |
| PLDY | ≤ 0.2 |
| PNDH | ≤ 0.2 |
| RVVD | ≤ 0.2 |

| Variant | one-hybrid fitness for binding parS DNA |
| --- | --- |
| RVKP | ≤ 0.2 |
| RVKS | 0.831 |
| RVKH | ≤ 0.2 |
| RVVS | 1.03 |
| RVVN | 0.41 |
| EWSG | ≤ 0.2 |
| QKNH | ≤ 0.2 |
| APDA | ≤ 0.2 |
| DFGA | ≤ 0.2 |
| RPGA | ≤ 0.2 |
| RFGA | 0.531 |
| DMGA | ≤ 0.2 |
| RCGA | 0.653 |
| RTGA | 0.679 |
| RWGA | 0.386 |
| DTGA | ≤ 0.2 |
| ETGA | ≤ 0.2 |
| PFGA | ≤ 0.2 |
| RMGA | 0.573 |
| NTKT | ≤ 0.2 |
| QYPA | ≤ 0.2 |
| WNKI | ≤ 0.2 |
| RAGA | 0.595 |
| RLGA | 0.617 |

| Variant | one-hybrid fitness for binding parS DNA |
| --- | --- |
| RNGA | 0.496 |
| RSGA | 0.597 |
| DLGA | ≤ 0.2 |
| RHGA | 0.546 |
| REGA | ≤ 0.2 |
| NLGA | ≤ 0.2 |
| DAGA | ≤ 0.2 |
| VGER | ≤ 0.2 |
| ETLC | ≤ 0.2 |
| ETVR | ≤ 0.2 |
| LAFP | ≤ 0.2 |
| GGRS | ≤ 0.2 |
| KQSE | ≤ 0.2 |
| PDSM | ≤ 0.2 |
| LRGD | ≤ 0.2 |
| RPEC | ≤ 0.2 |
| RMEC | 0.878 |
| RLEC | 0.947 |
| RLER | ≤ 0.2 |
| RKEC | 0.893 |
| RLEI | ≤ 0.2 |
| RKEI | ≤ 0.2 |
| RMEN | 0.369 |
| RCEC | 0.866 |

| Variant | one-hybrid fitness for binding parS DNA |
| --- | --- |
| RMEH | ≤ 0.2 |
| RDEC | ≤ 0.2 |
| RKEQ | ≤ 0.2 |
| LRQY | ≤ 0.2 |
| VQGR | ≤ 0.2 |
| HFMV | ≤ 0.2 |
| TEEC | ≤ 0.2 |
| FLDS | ≤ 0.2 |
| HFDS | ≤ 0.2 |
| QTWK | ≤ 0.2 |
| CLLK | ≤ 0.2 |
| TGRC | ≤ 0.2 |
| RIEY | 0.338 |
| RAEM | 0.246 |
| RHEF | ≤ 0.2 |
| RREH | ≤ 0.2 |
| RIER | ≤ 0.2 |
| RREP | ≤ 0.2 |
| RIEC | 0.791 |
| RHEQ | 0.223 |
| RAEC | 0.807 |
| RREC | 0.731 |
| RHEC | 0.851 |
| RAER | ≤ 0.2 |

| Variant | one-hybrid fitness for binding parS DNA |
| --- | --- |
| GGWR | ≤ 0.2 |
| ITFG | ≤ 0.2 |
| ITHW | ≤ 0.2 |
| KYTR | ≤ 0.2 |
| QQLK | ≤ 0.2 |
| YTGV | ≤ 0.2 |
| RTEC | 0.874 |
| RTEY | 0.414 |
| RFEI | ≤ 0.2 |
| RTEK | ≤ 0.2 |
| NFEC | ≤ 0.2 |
| RFEC | 0.727 |
| RSEC | 0.739 |
| RSEN | 0.333 |
| RSED | ≤ 0.2 |
| YRPK | ≤ 0.2 |
| DVSL | ≤ 0.2 |
| PMLT | ≤ 0.2 |
